# Test results reported in paper PMC4336329 (PLoS ONE, 2015).
# The whole screen tested about 310,000 compounds, of which about 2,200 (0.71%) showed an effect of 50% or more. The effect is printed as a negative number. The sample as a whole holds a higher share of strong results than the screen did.
# Biological target: human ether-à-go-go-related gene (hERG) potassium channel (human, UniProt Q12809)
# Assay: primary screen, population patch clamp on CHO cells stably expressing hERG; higher = less effect of the substance
# human ether-à-go-go-related gene (hERG) potassium channel, sequence (Q12809 whole entry, looked up): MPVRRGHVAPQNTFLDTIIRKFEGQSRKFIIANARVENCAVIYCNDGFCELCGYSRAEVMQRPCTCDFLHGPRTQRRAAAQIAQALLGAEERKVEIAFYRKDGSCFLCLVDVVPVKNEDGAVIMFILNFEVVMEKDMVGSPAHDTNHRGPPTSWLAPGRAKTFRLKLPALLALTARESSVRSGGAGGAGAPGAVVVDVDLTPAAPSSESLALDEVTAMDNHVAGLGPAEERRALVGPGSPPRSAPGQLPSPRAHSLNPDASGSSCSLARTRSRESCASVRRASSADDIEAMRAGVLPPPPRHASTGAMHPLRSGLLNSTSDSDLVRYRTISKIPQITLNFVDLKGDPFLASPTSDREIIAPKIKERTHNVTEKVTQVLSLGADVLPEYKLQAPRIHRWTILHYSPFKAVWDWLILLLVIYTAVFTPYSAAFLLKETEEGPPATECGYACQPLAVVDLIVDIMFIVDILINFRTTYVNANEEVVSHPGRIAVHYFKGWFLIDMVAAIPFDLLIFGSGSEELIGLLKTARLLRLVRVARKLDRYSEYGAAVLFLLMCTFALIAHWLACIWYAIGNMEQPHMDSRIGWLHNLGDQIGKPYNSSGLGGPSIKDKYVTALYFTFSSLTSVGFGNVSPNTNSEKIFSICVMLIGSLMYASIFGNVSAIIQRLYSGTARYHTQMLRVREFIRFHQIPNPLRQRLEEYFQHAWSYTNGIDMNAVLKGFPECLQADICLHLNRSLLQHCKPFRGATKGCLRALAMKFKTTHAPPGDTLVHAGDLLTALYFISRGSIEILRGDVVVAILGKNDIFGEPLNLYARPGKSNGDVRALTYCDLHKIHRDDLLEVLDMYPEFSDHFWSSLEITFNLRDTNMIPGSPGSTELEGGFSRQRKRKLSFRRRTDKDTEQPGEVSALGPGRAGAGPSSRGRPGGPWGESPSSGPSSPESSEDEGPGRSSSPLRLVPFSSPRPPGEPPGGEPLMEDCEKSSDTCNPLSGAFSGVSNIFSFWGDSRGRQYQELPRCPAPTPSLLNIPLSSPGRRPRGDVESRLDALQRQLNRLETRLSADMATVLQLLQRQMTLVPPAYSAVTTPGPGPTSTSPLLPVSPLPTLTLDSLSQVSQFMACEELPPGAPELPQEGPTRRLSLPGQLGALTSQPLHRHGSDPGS
row,Structure (SMILES),"hERG current change (%, negative = inhibition) at 1uM [%]"
1,CCC(C)N(CCNC(=O)CC1Oc2ccccc2NC1=O)C1CCCCC1 (stereo not shown),-35.6
2,Cc1cccc(-n2c(O)c(/C=N/NC(=O)c3ccccc3Cl)c3ccccc3c2=O)n1,9.11
3,CCOC(=O)N1CCN(CC(=O)Nc2ccc(F)c(F)c2)CC1,8.59
4,Cc1ccc(-n2c(SCC(=O)NCC3CCCO3)nc3c(c2=O)SCC3)cc1 (stereo not shown),2.53
5,CC1=NN(C(C#N)c2ccccc2C)C(c2ccccc2)C1 (stereo not shown),9.72
6,Cc1cccc2cc(CN(Cc3ccc(F)cc3)C(=O)N3CCOCC3)c(=O)[nH]c12,1.19
7,COc1ccc(CCN2CCCC(CN(C)C(=O)c3ccoc3C)C2)cc1 (stereo not shown),18.4
8,CCOC(=O)NNC(=O)CCn1c2c(c3ccccc31)CCCC2,6.89
9,CCN(CC)S(=O)(=O)c1ccc2c(c1)N(CC(=O)Nc1ccc(NC(C)=O)cc1)C(=O)CO2,10.6
10,CC(C)(C)SCCNC(=O)c1ccc(Cl)c([N+](=O)[O-])c1,8.24
11,CCc1cc(=O)oc2c(C)c(OCC(=O)NCCCn3ccnc3)ccc12,5.28
12,CCCCCN1C=CC=C/C1=C\C=C(C#N)C#N,-28.2
13,CC(C)n1c(N)c(C#N)c2ccc([N+](=O)[O-])cc2c1=O,-6.91
14,CC(=O)N1CCCc2cc(S(=O)(=O)NC(C(=O)NC(C)c3ccccc3)C(C)C)ccc21 (stereo not shown),1.38
15,O=C(NCCCN1CCN(c2ccccc2F)CC1)Nc1ccccc1[N+](=O)[O-],-51.1
16,CCCOc1ccc(C(O)(CCC)CCN2CCCCC2)cc1 (stereo not shown),-25.4
17,CC(c1ccccc1)C1CC(=O)N(CC(=O)O)C1=O (stereo not shown),16.2
18,CCn1cc(C(=O)NCCCN2CCCC(C)C2)c(=O)c2cc(S(=O)(=O)N(C)C3CCCCC3)ccc21 (stereo not shown),-82
19,CCOCCCn1c(=NC(=O)c2ccco2)c(C(=O)OCC)cc2c(=O)n3cccc(C)c3nc21,-73.9
20,Cc1ccc(S(=O)(=O)NCCC(=O)NNC(=O)c2ccccc2O)cc1C,-9.68

row,Structure (SMILES),"hERG current change (%, negative = inhibition) at 1uM [%]"
1,COc1ccc(CC(=O)Oc2cc(C)[nH]c(=O)c2[N+](=O)[O-])cc1,4.19
2,O=C(NCCN1CCOCC1)c1cc2c(=O)n3ccccc3nc2n1Cc1ccccc1,8.53
3,COC(=O)c1ccc(NC(=O)CN2CCN(S(=O)(=O)c3cc(Cl)ccc3OC)CC2)cc1,10.2
4,Cc1cc(C)n(CC(=O)c2ccc(Br)cc2)c(=O)c1C#N,-2.8
5,Cc1oc(-c2ccc(Cl)cc2)nc1CN1CCCC(C(=O)N2CCN(C(=O)c3ccco3)CC2)C1 (stereo not shown),-75.1
6,CN1CCN(c2ccccc2NC(=O)c2ccc(-c3cccc([N+](=O)[O-])c3)o2)CC1,-0.213
7,O=C(CSc1ccc2nnc(-c3ccncc3)n2n1)NCc1ccco1,-7.28
8,CCOC(=O)C1(Cc2cccc(OC)c2)CCN(Cc2cnc(C)s2)CC1,11
9,COC(=O)c1cc(S(=O)(=O)NCC2CCN(Cc3ccc(C)cc3)CC2)c[nH]1,-63
10,Cc1oc(-c2cccc(Cl)c2)nc1CN1CCC(C(=O)NCC2CCCO2)CC1 (stereo not shown),-31.8
11,CCOc1ccc(N(CC(=O)N/N=C/c2cccnc2)S(C)(=O)=O)cc1,12.9
12,O=C(Nc1ccc(OC(F)(F)F)cc1)C1CCCN(S(=O)(=O)c2cccnc2)C1 (stereo not shown),-4.09
13,Cc1c(Cl)cccc1NC(=O)COc1ccc(S(=O)(=O)N2CCOCC2)cc1,3.86
14,Cc1ccccc1CN1C2=NCCN2c2ccccc21.Cl,-13.7
15,CC(=O)O.NCC(c1ccco1)c1c[nH]c2ccccc12 (stereo not shown),12.2
16,Cc1nc(-c2ccccc2)nc2[nH]c(C(C)C)cc(=O)c12,-5.88
17,Cc1ccc(S(=O)(=O)N2CCN(C(=O)c3nn(C(C)C)c(=O)c4ccccc34)CC2)cc1C,5.96
18,CCOC(=O)Nc1ccc2c(c1)N(C(=O)CCN(C)C)c1ccccc1S2.Cl,-5.69
19,Cn1c(=O)cc(SCC(=O)N2CCCC2)c2ccccc21,9.79
20,N=c1c2c(-c3ccccc3)c(-c3ccccc3)oc2ncn1CCN1CCOCC1,-63.5

row,Structure (SMILES),"hERG current change (%, negative = inhibition) at 1uM [%]"
1,CN(C)CCN(Cc1ccc(Cl)cc1)c1ccccn1.Cl,-57.1
2,CCOc1ccc(CN(C)CC(=O)NCc2ccccc2)cc1,-82.3
3,COc1ccc(N2C(=O)C(Cl)=C(Nc3ccccc3OC)C2=O)cc1,2.56
4,CN(C)c1ccc(/C=C(\NC(=O)c2ccccc2)C(=O)NCc2ccncc2)cc1,4.78
5,Cc1ccccc1S(=O)Cc1ccc(C(=O)NCCN2CCOCC2)o1 (stereo not shown),25.5
6,COc1ccc(S(=O)(=O)N2CCN(C)CC2)c2ccccc12,9.59
7,OCC1(Cc2ccc(Cl)cc2)CCN(Cc2ccc(F)c(F)c2)CC1,-4.29
8,Cl.NS(=O)(=O)c1ccc(CCNCc2cc(Cl)ccc2OCc2ccccc2)cc1,-59.3
9,CN1CCN(Cc2nnc3n2-c2ccc(Cl)cc2C(c2ccccc2)=NC3)CC1.O=CO,-31.9
10,CC(C)(C)c1ccc(-n2ncc3c2CCCC3NC(=O)c2csnn2)cc1 (stereo not shown),9.11
11,COc1ccc(C(=O)C2CCCN(Cc3c(C)[nH]c4ccccc34)C2)c(OC)c1 (stereo not shown),-28.6
12,CNC(=O)c1[nH]cnc1C(=O)N[C@@H](CC(C)C)C(=O)OCc1ccccc1,-51.8
13,Cc1c(-c2ccccc2)oc2c(C(=O)OCC(=O)Nc3cccc(F)c3)cccc2c1=O,5.94
14,Cn1c(=O)c2c(nc(SCCN3CCCCC3)n2Cc2ccc(Cl)cc2)n(C)c1=O,-48.9
15,c1ccc2c(N3CCCCC3)nc(N3CCCCC3)nc2c1,-3.29
16,CCCCNC(=O)C1CCN(C/C(C)=C/c2ccccc2)CC1.O=C(O)C(=O)O,-33.9
17,Cc1sc2ncnc(SCC(=O)N3CCN(C(=O)c4ccco4)CC3)c2c1C,-67.3
18,O=C(Nc1nc2ccccc2n1CCN1CCCCC1)c1ccc(Cl)cc1,-5.1
